Our source for the normalized B-score (activity score, 25-100; higher = stronger inhibition) values is PubChem BioAssay AID588511 (Johns Hopkins Ion Channel Center, 2011).

Screen size: about 310,000 compounds; about 3,600 (1.2%) were called active.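 The calls were made as follows: active = ratio plate-corrected score three or more library SD toward inhibition, starting fluorescence score within five deviations; inactive = the rest.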 The entries come from a sample that favours actives as a whole.

The target in the assay is Anoctamin-1 (Mus musculus) (UniProt Q8BHY3). Put plainly: TMEM16A chloride channel inhibitors, primary screen, cell-based, HTS (AID 588511).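 As to normalized B-score (activity score, 25-100; higher = stronger inhibition): score derived from kinetic fluorescence span divided by baseline fluorescence per well.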 To be noted: HEK293 TMEM16A/YFP iodide influx fluorescence, ionomycin; at 10 µM.
Anoctamin-1 (Mus musculus), sequence (Q8BHY3 whole entry, looked up): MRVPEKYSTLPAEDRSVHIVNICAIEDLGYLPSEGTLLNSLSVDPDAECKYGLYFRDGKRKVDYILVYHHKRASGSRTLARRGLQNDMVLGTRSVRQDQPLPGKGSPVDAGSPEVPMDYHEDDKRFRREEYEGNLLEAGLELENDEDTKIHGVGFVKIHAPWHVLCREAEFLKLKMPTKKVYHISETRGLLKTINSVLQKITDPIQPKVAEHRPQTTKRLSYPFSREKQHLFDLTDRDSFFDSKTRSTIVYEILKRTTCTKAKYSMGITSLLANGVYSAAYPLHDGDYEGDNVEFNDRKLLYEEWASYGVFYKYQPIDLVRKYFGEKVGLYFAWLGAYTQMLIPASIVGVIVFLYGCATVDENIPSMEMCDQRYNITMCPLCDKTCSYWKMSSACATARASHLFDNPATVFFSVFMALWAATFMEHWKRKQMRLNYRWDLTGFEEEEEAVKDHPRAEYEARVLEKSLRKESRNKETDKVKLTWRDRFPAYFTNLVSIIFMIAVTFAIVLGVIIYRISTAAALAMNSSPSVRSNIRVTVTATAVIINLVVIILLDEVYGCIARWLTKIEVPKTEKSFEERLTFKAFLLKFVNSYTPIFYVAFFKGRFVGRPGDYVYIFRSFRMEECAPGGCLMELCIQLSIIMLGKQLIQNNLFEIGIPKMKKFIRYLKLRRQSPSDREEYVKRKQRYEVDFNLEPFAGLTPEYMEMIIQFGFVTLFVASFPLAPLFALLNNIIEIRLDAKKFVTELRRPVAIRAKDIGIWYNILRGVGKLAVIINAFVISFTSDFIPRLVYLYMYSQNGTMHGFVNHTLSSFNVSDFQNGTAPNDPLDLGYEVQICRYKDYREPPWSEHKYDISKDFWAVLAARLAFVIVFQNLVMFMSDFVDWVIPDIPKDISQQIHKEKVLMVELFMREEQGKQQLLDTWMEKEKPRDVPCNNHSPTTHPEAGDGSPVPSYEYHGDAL
As to `O=C(N1CCCCC1)N1CCN(C(=O)N2CCCCC2)CC1`, the normalized B-score (activity score, 25-100; higher = stronger inhibition) result was “inactive”. As to `C=CCSc1nsc(NC(=O)Nc2cccc(C(C)=O)c2)n1`, the normalized B-score (activity score, 25-100; higher = stronger inhibition) was 100 (active). Consider `CN(CC(O)COc1ccc(S(=O)(=O)N2CCOCC2)cc1Cl)C1CCCCC1` (stereo unspecified), for which the normalized B-score (activity score, 25-100; higher = stronger inhibition) entry was “inactive”. With `CCOC(=O)c1cccc(NC(=O)CCn2nnc3ccccc32)c1` the figure was 100 (active); with `CN(C)c1cc(-c2ccc(F)cc2)oc(=O)c1Cl`, “inactive”. Consider `N#Cc1c(-c2ccc(F)cc2)nc(-c2ccccc2)[nH]c1=O`, for which the normalized B-score (activity score, 25-100; higher = stronger inhibition) result is “inactive”. Consider `COc1ccccc1C(=O)Nc1ccccc1C(=O)Nc1ccccc1`, for which the normalized B-score (activity score, 25-100; higher = stronger inhibition) result is “inactive”. Consider `Cc1ccc(-c2noc(CSc3nnc(-c4ccccc4)n3C)n2)cc1`, for which the normalized B-score (activity score, 25-100; higher = stronger inhibition) entry is “inactive”. Then `CCC(C)(C(=O)Nc1ccccc1C)N(C(=O)CNC(C)=O)c1ccc(C)cc1` (stereo unspecified), with “inactive”; and `COc1cc(NC(=O)c2ccc(-c3csc(C)n3)cc2)c(OC)cc1Cl`, with “inactive”; and `CCc1cc2c(N3CCN(c4nnc(CC)s4)CC3)ncnc2s1`, with 100 (active). `CN(C(=O)COC(=O)c1ccc(Br)o1)c1c(N)n(Cc2ccccc2)c(=O)[nH]c1=O`: the normalized B-score (activity score, 25-100; higher = stronger inhibition) entry is “inactive”.

For `COc1ccc(C2C(C(C)=O)=C(O)C(=O)N2c2nccs2)cc1` (stereo unspecified), the normalized B-score (activity score, 25-100; higher = stronger inhibition) result was “inactive”. As to `COC(=O)CSc1nc2c(c(C3CC=CCC3)c1C#N)CCC2` (stereo unspecified), the normalized B-score (activity score, 25-100; higher = stronger inhibition) result is “inactive”. Then `CCn1c(=O)c(C(=O)NCc2ccc3c(c2)OCO3)c(O)c2ccccc21`, with “inactive”; and `Cc1ccccc1-n1nnnc1SCCCC(=O)c1ccc(F)cc1`, with 100 (active); and `CCCCOC(=O)CCCc1ccc([N+](=O)[O-])cc1[N+](=O)[O-]`, with “inactive”. With `O=C(Nc1ccc(-c2ccc3nncn3n2)cc1)C1CCCCC1`, the normalized B-score (activity score, 25-100; higher = stronger inhibition) result was “inactive”. With `CC(=O)N1CCCc2cc(S(=O)(=O)N3CCCC(C(=O)NCc4ccc(Cl)cc4)C3)ccc21` (stereo unspecified) the entry was “inactive”. For `O=C(CCN1C(=O)C2CCCCC2C1=O)Nc1ccc(OC(F)F)cc1` (stereo unspecified), the normalized B-score (activity score, 25-100; higher = stronger inhibition) entry was “inactive”. Regarding `CCn1nccc1C(=O)Nc1ccc(S(=O)(=O)NC23CC4CC(CC(C4)C2)C3)cc1`, the normalized B-score (activity score, 25-100; higher = stronger inhibition) is 25 (active). As for `CSc1ccc(C(=O)C2CCCN(C(=O)c3ccc(C)nc3)C2)cc1` (stereo unspecified), the normalized B-score (activity score, 25-100; higher = stronger inhibition) result was “inactive”. Regarding `O=C(NNS(=O)(=O)c1ccccc1C(F)(F)F)c1cc2ncc(C(F)(F)F)cc2s1`, the normalized B-score (activity score, 25-100; higher = stronger inhibition) result is “inactive”. Consider `CC(C)OCCCNC(=O)c1cc(Sc2ccc(F)cc2)nc2ccccc12`, for which the normalized B-score (activity score, 25-100; higher = stronger inhibition) entry is “inactive”. For the molecule `CCn1cc(CN2CCC(C(=O)Nc3cccc(-c4cccc(Cl)c4)c3)CC2)cn1`, the normalized B-score (activity score, 25-100; higher = stronger inhibition) result was “inactive”. For `Cc1ccc(/C=N/NC(=O)C(NC(=O)c2ccccc2)c2n[nH]c(=O)c3ccccc23)cc1` (stereo unspecified), the normalized B-score (activity score, 25-100; higher = stronger inhibition) entry is “inactive”.

Turning to `S=C(NCCCc1ccccc1)Nc1ccc(Br)cc1`, the normalized B-score (activity score, 25-100; higher = stronger inhibition) is 100 (active). Then `COc1cccc(CNC(=O)c2cccnc2Sc2ccc(Cl)cc2)c1`, with “inactive”; and `O=S(=O)(NCc1ccc(Cl)cc1Cl)c1cccs1`, with “inactive”.

Take `COc1ccc(N2C(=O)C(CC(=O)Nc3ccc(F)cc3)N(CCc3cccs3)C2=O)cc1` (stereo unspecified): the normalized B-score (activity score, 25-100; higher = stronger inhibition) result was “inactive”.

Consider `c1ccc(-c2cc3c(NCC4COc5ccccc5O4)ncnc3s2)cc1` (stereo unspecified), for which the normalized B-score (activity score, 25-100; higher = stronger inhibition) is 100 (active). With `CCOC(=O)C1CCN(Cc2nnc(-c3cccc(Br)c3)o2)CC1`, the normalized B-score (activity score, 25-100; higher = stronger inhibition) result is “inactive”. `COc1ccc(N(C)S(=O)(=O)c2ccc3c(c2)CC(C)N3C(=O)C2CC2)c(OC)c1` (stereo unspecified): the normalized B-score (activity score, 25-100; higher = stronger inhibition) result is “inactive”. Regarding `CC(=O)NCCC(=O)Nc1nc(-c2ccc3c(c2)OCCO3)cs1`, the normalized B-score (activity score, 25-100; higher = stronger inhibition) entry is “inactive”. As to `Cc1nc(SC(C)C)[nH]c(=O)c1Cc1ccccc1`, the normalized B-score (activity score, 25-100; higher = stronger inhibition) result was “inactive”. `S=C(Nc1cccc(Cl)c1)Nc1ccc2c(c1)OCCO2`: the normalized B-score (activity score, 25-100; higher = stronger inhibition) entry is “inactive”.

For `O=C(NC(=S)Nc1ccc(Cl)c(C(=O)O)c1)c1cncc(Br)c1`, the normalized B-score (activity score, 25-100; higher = stronger inhibition) result is “inactive”. `Cc1cccc(N(Cc2ccccc2)C(=O)c2cc(S(=O)(=O)N3CCOCC3)ccc2F)c1`: the normalized B-score (activity score, 25-100; higher = stronger inhibition) entry was “inactive”.

Turning to `CC(=O)Oc1ccccc1C(=O)Nc1ncc([N+](=O)[O-])s1`, the normalized B-score (activity score, 25-100; higher = stronger inhibition) was 100 (active). With `O=C(CCCN1CCc2[nH]c3ccc(F)cc3c2C1)c1ccc(F)cc1` the entry was “inactive”; with `COc1ccc(C(=O)N2CCCCC2C(=O)Nc2ccc(-n3nc(C)cc3C)cc2)o1` (stereo unspecified), “inactive”; with `Cc1ccc(S(=O)(=O)N2[C@@H](c3ccccc3F)C(C(=O)O)=CC[C@H]2c2ccc(Cl)cc2)cc1`, “inactive”. As to `COC(=O)c1ccc(OC(=O)c2nn(C)cc2Cl)c(OC)c1`, the normalized B-score (activity score, 25-100; higher = stronger inhibition) result was “inactive”. In the case of `CC(=O)Nc1ccc(NC(=O)[C@@H](NC(=O)c2cccc(C)c2)C(C)C)cc1`, the normalized B-score (activity score, 25-100; higher = stronger inhibition) entry was “inactive”. Then `Cc1cc(=O)oc2c1c(C)nn2-c1ccc(Cl)cc1`, with “inactive”; and `C=CCC1(CC=C)CCCN1C(=O)c1cc(COc2ccc(-n3cncn3)cc2)on1`, with 100 (active). For the molecule `O=C(CCS(=O)(=O)c1ccc2c(c1)NC(=O)CS2)NCc1ccccc1Cl`, the normalized B-score (activity score, 25-100; higher = stronger inhibition) entry is “inactive”.

Consider `Oc1c(Cl)cc(Cl)c(Cl)c1Cc1c(O)c(Cl)cc(Cl)c1Cl`, for which the normalized B-score (activity score, 25-100; higher = stronger inhibition) is 100 (active). For `CCCCn1ccnc1C(=O)c1cccc(S(=O)(=O)N2c3ccccc3CC2C)c1` (stereo unspecified), the normalized B-score (activity score, 25-100; higher = stronger inhibition) is 25 (active). As to `O=C(NC(=S)Nc1ncccn1)c1ccccc1Br`, the normalized B-score (activity score, 25-100; higher = stronger inhibition) result is “inactive”. With `O=C(Nc1ccc(C(=O)NCc2ccccc2Cl)cc1)C1=CSCCO1` the entry was “inactive”.
